# How the values were obtained:
# Test in all cases: DAPPL (digital affinity profiling via proximity ligation, sequencing); 10 mM Tris-HCl pH 7.5, 50 mM NaCl, 1 mM DTT, 4% glycerol, room temperature, 30 min; GST-TFs on glutathione beads, 16-mer random dsDNA library, 0.1% formaldehyde crosslink after washing; high values mean tight binding
# FLI1 = target: T1, FLI1 (Homo sapiens, UniProt Q01543 1-452); details: protein: recombinant; tags: N-terminal GST; dsDNA, one strand shown
# T1 sequence: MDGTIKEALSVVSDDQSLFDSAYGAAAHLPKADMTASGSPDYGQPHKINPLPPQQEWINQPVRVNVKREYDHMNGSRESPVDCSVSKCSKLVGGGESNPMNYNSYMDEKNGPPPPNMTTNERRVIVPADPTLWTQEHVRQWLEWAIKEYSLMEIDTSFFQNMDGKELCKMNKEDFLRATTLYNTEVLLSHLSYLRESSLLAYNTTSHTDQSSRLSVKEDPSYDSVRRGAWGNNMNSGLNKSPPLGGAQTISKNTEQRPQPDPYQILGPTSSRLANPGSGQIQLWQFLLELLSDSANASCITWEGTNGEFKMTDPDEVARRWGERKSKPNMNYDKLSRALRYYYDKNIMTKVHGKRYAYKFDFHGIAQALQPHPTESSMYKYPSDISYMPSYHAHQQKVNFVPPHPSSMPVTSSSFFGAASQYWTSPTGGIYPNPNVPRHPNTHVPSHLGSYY
# Method in brief: (§1)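 GST fusions of human transcription factors were expressed in yeast and captured with glutathione beads. Once given DNA barcodes and pooled alongside a tag-only sample, they were incubated for 30 min at room temperature with 200 nmole of a random double-stranded 16-mer DNA library in Tris/NaCl/DTT/glycerol buffer, then washed, crosslinked (0.1% formaldehyde), proximity-ligated, PCR-amplified and sequenced on an Illumina NextSeq500. The binding signal of each hexamer is its read frequency for a factor divided by its frequency for the tag-only sample.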
# ELK1 = target: T2, ELK1 (Homo sapiens, UniProt P19419 1-428); details: protein: recombinant; tags: N-terminal GST; dsDNA, one strand shown
# T2 sequence: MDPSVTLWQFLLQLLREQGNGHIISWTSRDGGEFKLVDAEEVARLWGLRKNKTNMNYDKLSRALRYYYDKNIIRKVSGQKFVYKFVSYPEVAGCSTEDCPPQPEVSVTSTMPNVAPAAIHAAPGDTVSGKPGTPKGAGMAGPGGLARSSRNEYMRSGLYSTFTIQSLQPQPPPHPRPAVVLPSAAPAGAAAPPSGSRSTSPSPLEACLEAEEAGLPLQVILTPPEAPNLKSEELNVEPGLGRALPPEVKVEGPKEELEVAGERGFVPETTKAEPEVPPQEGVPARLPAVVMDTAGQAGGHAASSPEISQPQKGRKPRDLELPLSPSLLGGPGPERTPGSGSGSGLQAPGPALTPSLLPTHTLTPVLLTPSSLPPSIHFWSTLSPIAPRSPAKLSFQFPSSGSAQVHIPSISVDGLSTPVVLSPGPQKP
# Method in brief: as §1
# GABPA = target: T3, GABPA (Homo sapiens, UniProt Q06546 1-454); details: protein: recombinant; tags: N-terminal GST; dsDNA, one strand shown
# T3 sequence: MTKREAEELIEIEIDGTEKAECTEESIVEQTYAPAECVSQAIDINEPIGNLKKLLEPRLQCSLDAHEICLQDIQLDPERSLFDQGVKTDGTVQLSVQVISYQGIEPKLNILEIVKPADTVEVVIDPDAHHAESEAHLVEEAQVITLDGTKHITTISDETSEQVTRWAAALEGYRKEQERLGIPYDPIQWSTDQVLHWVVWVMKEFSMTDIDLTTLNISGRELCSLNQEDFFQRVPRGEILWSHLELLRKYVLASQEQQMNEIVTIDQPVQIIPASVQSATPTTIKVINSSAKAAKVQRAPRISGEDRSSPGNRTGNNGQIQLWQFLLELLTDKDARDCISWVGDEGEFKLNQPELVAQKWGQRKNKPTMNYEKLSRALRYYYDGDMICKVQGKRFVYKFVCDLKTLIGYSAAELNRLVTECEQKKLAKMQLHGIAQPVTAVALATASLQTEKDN
# Method in brief: as §1
# ERG = target: T4, ERG (Homo sapiens, UniProt P11308 1-479); details: protein: recombinant; tags: N-terminal GST; dsDNA, one strand shown
# T4 sequence: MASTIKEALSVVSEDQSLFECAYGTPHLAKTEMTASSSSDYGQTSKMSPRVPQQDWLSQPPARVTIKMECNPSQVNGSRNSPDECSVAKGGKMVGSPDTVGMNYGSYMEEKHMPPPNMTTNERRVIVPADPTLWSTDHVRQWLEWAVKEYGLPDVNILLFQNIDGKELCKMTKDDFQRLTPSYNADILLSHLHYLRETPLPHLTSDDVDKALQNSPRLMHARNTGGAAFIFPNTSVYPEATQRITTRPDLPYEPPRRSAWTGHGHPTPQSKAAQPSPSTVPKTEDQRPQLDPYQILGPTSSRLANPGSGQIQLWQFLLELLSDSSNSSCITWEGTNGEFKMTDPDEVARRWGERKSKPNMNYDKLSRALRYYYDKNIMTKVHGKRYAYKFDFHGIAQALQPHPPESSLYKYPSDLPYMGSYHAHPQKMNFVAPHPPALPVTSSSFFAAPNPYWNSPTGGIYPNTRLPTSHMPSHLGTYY
# Method in brief: as §1
# ELF1 = ELF1 (Homo sapiens, UniProt P32519 1-619); details: protein: recombinant; tags: N-terminal GST; dsDNA, one strand shown
# ELF1, sequence (P32519 whole entry): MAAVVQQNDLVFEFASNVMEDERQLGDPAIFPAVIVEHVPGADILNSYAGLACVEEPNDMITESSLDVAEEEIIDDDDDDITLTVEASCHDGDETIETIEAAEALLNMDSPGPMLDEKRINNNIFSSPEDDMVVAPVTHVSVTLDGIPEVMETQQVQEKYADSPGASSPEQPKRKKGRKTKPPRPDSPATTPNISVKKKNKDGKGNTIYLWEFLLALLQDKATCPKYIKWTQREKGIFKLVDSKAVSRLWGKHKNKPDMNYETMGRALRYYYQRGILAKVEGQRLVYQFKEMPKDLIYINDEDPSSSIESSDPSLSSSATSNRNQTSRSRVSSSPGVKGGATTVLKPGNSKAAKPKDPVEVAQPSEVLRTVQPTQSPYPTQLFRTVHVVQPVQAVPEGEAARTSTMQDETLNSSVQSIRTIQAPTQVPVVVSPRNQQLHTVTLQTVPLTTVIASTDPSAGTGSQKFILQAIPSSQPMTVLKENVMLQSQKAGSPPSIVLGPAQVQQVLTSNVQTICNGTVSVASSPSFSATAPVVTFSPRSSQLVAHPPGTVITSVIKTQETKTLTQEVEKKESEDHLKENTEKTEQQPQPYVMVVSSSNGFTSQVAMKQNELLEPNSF
# Method in brief: as §1
# EHF = target: T5, EHF (Homo sapiens, UniProt Q9NZC4 1-300); details: protein: recombinant; tags: N-terminal GST; dsDNA, one strand shown
# T5 sequence: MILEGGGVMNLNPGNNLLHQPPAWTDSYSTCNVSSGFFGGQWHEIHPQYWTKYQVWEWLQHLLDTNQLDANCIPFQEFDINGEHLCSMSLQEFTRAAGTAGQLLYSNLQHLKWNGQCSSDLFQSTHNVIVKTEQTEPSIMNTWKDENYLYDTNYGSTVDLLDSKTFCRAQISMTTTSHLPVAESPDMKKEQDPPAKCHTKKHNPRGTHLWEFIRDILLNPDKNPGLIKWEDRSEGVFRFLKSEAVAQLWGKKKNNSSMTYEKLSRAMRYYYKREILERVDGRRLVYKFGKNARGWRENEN
# Method in brief: as §1
# SPI1 = SPI1 (Homo sapiens, UniProt P17947 1-270); details: protein: recombinant; tags: N-terminal GST; dsDNA, one strand shown
# Method in brief: as §1
# SPIB = SPIB (Homo sapiens, UniProt Q01892 1-262); details: protein: recombinant; tags: N-terminal GST; dsDNA, one strand shown
# SPIB, sequence (Q01892 whole entry): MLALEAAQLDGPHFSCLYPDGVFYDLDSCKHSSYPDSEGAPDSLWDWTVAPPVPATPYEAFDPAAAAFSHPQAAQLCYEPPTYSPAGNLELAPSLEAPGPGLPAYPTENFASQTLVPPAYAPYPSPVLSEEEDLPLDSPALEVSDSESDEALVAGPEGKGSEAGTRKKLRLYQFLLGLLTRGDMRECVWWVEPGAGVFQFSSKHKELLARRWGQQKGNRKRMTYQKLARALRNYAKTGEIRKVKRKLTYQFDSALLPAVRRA
# Method in brief: as §1
# ELK3 = target: T6, ELK3 (Homo sapiens, UniProt P41970 1-407); details: protein: recombinant; tags: N-terminal GST; dsDNA, one strand shown
# T6 sequence: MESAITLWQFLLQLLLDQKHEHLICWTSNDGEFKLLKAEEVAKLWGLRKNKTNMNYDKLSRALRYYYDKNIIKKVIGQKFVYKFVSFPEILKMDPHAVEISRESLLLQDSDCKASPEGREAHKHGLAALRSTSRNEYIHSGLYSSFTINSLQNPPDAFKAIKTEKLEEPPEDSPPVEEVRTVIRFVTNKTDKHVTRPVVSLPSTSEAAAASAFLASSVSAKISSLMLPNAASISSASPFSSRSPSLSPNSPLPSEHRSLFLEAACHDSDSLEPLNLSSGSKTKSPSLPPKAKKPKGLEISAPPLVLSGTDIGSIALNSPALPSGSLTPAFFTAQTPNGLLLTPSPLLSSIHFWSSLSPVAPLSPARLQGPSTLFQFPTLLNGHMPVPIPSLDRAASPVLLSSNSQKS
# Method in brief: as §1
# FEV = target: T7, FEV (Homo sapiens, UniProt Q99581 1-238); details: protein: recombinant; tags: N-terminal GST; dsDNA, one strand shown
# T7 sequence: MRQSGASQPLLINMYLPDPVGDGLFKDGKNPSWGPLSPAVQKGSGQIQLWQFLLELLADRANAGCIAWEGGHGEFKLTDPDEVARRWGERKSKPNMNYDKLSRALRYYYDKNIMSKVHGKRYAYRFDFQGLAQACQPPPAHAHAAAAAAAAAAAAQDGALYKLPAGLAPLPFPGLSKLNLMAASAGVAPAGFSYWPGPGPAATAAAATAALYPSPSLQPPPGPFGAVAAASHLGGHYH
# Method in brief: as §1
# ETV5 = ETV5 (Homo sapiens, UniProt P41161 1-510); details: protein: recombinant; tags: N-terminal GST; dsDNA, one strand shown
# ETV5, sequence (P41161 whole entry): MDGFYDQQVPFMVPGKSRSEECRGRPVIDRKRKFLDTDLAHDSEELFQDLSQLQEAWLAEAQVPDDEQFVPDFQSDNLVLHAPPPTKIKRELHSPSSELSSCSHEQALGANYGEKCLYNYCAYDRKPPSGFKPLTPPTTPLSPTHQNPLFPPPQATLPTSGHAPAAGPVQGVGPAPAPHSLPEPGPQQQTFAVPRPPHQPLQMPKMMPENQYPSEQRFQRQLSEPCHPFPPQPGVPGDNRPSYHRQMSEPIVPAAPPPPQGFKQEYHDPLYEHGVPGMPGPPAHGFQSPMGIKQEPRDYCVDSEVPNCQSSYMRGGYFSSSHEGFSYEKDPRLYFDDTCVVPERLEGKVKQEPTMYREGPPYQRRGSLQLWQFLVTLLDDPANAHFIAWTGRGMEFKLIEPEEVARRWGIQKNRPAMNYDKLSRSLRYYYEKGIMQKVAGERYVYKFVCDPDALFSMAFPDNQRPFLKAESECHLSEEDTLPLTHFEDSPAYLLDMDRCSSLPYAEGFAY
# Method in brief: as §1
# HSF1 = HSF1 (Homo sapiens, UniProt Q00613 1-529); details: protein: recombinant; tags: N-terminal GST; chain copies: 3; dsDNA, one strand shown
# HSF1, sequence (Q00613 whole entry): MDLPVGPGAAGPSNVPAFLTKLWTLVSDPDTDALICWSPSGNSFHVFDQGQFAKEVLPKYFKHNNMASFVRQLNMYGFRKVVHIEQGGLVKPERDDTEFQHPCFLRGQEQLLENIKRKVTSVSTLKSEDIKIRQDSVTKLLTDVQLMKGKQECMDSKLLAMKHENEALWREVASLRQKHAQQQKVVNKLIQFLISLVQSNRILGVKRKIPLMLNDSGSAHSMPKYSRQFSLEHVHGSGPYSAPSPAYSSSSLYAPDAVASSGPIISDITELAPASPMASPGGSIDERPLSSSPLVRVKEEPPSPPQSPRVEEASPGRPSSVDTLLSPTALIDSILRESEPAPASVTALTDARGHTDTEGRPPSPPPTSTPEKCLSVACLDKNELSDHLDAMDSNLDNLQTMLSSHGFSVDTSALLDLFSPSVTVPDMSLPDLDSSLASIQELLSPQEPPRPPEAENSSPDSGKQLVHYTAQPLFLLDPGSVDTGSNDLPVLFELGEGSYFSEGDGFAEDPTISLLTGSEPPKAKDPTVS
# Method in brief: as §1
# SPIC = target: T8, SPIC (Homo sapiens, UniProt Q8N5J4 1-248); details: protein: recombinant; tags: N-terminal GST; dsDNA, one strand shown
# T8 sequence: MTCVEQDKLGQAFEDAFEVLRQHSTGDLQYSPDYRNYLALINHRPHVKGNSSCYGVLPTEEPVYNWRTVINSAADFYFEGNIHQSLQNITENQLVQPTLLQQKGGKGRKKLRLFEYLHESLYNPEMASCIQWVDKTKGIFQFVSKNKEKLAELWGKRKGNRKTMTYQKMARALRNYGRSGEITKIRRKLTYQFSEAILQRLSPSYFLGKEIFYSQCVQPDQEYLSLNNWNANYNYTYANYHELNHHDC
# Method in brief: as §1
# ELF4 = ELF4 (Homo sapiens, UniProt Q99607 1-663); details: protein: recombinant; tags: N-terminal GST; dsDNA, one strand shown
# ELF4, sequence (Q99607 whole entry): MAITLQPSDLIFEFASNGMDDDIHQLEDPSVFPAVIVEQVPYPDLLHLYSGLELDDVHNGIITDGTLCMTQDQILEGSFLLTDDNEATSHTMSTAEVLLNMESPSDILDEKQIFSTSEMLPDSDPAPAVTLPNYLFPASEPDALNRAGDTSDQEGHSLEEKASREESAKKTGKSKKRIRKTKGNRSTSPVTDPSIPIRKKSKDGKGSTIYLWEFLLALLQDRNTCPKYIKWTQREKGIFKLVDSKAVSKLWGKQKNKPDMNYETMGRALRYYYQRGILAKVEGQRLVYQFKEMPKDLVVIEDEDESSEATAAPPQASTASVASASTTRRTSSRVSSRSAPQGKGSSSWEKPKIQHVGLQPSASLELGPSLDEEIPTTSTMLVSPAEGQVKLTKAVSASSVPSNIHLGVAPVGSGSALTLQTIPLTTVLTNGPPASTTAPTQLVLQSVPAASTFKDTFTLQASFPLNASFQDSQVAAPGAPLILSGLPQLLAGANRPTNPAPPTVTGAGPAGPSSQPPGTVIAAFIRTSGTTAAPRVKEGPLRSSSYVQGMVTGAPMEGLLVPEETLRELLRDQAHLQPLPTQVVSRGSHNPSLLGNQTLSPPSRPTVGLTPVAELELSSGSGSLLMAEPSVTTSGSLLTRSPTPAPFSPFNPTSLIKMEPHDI
# Method in brief: as §1
# ELK4 = target: T9, ELK4 (Homo sapiens, UniProt P28324-2 1-405); details: protein: recombinant; tags: N-terminal GST; dsDNA, one strand shown
# T9 sequence: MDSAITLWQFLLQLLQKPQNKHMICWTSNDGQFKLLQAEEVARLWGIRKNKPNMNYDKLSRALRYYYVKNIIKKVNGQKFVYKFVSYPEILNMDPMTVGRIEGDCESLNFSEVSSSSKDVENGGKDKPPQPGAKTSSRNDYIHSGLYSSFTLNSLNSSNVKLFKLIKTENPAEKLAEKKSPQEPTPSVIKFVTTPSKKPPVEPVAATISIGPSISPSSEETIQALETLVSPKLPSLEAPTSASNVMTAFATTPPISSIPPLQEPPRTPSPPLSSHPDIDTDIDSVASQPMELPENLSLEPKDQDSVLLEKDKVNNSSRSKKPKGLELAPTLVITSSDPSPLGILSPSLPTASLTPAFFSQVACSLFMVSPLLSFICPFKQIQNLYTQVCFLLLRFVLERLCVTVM
# Method in brief: as §1
# ETV2 = target: T10, ETV2 (Homo sapiens, UniProt O00321 1-342); details: protein: recombinant; tags: N-terminal GST; dsDNA, one strand shown
# T10 sequence: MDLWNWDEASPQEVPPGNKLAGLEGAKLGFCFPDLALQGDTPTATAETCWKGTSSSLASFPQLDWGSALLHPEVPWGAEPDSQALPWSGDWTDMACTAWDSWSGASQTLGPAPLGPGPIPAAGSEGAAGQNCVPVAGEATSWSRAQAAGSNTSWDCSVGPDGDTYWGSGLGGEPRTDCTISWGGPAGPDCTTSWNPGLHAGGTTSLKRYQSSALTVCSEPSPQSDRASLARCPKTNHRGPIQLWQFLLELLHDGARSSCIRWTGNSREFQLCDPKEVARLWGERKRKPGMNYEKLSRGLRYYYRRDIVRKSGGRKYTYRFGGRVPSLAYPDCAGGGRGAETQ
# Method in brief: as §1
# ELF3 = target: T11, ELF3 (Homo sapiens, UniProt P78545 1-371); details: protein: recombinant; tags: N-terminal GST; dsDNA, one strand shown
# T11 sequence: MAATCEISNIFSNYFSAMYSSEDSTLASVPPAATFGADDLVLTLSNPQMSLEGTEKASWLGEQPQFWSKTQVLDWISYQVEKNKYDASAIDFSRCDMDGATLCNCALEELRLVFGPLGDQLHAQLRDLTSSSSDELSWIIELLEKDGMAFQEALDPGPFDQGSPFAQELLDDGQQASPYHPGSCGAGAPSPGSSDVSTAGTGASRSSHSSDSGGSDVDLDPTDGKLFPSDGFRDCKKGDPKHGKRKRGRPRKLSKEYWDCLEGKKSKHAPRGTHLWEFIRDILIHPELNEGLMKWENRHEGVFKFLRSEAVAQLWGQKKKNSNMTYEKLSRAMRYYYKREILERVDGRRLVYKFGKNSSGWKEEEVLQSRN
# Method in brief: as §1
# CRX = CRX (Homo sapiens, UniProt O43186 1-299); details: protein: recombinant; tags: N-terminal GST; dsDNA, one strand shown
# CRX, sequence (O43186 whole entry): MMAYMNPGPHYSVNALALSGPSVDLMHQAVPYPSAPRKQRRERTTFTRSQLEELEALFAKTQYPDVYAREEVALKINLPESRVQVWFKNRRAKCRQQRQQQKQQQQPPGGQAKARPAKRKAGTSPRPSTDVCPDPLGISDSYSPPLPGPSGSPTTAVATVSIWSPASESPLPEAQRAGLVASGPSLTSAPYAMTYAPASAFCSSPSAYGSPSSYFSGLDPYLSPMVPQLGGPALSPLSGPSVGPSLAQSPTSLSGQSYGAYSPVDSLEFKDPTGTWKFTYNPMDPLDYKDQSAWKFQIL
# Method in brief: as §1
# ETV1 = ETV1 (Homo sapiens, UniProt P50549 1-477); details: protein: recombinant; tags: N-terminal GST; dsDNA, one strand shown
# ETV1, sequence (P50549 whole entry): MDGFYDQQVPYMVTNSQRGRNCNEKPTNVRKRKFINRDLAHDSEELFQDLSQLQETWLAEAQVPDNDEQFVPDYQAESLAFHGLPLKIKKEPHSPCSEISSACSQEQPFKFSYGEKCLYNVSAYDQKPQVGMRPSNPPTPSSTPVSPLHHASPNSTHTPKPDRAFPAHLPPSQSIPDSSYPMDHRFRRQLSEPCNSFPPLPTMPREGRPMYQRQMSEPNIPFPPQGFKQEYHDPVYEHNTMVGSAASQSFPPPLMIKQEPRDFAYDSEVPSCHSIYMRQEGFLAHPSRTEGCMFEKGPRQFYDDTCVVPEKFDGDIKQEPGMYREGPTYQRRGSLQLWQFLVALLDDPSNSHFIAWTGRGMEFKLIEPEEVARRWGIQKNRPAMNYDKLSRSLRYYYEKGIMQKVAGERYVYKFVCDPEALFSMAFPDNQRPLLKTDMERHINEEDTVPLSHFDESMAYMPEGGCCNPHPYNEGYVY
# Method in brief: as §1
sequence,measurement,setting,value
CTAAAC,binding signal,FLI1,"1.24 fold enrichment (6-mer frequency, TF over GST control)"
same,binding signal,ELK1,"1.18 fold enrichment (6-mer frequency, TF over GST control)"
same,binding signal,GABPA,"1.23 fold enrichment (6-mer frequency, TF over GST control)"
same,binding signal,ERG,"1.23 fold enrichment (6-mer frequency, TF over GST control)"
same,binding signal,ELF1,"1.24 fold enrichment (6-mer frequency, TF over GST control)"
same,binding signal,EHF,"1.18 fold enrichment (6-mer frequency, TF over GST control)"
same,binding signal,SPI1,"1.17 fold enrichment (6-mer frequency, TF over GST control)"
same,binding signal,SPIB,"1.19 fold enrichment (6-mer frequency, TF over GST control)"
same,binding signal,ELK3,"1.2 fold enrichment (6-mer frequency, TF over GST control)"
same,binding signal,FEV,"1.21 fold enrichment (6-mer frequency, TF over GST control)"
same,binding signal,ETV5,"1.18 fold enrichment (6-mer frequency, TF over GST control)"
same,binding signal,HSF1,"1.26 fold enrichment (6-mer frequency, TF over GST control)"
same,binding signal,SPIC,"1.18 fold enrichment (6-mer frequency, TF over GST control)"
same,binding signal,ELF4,"1.26 fold enrichment (6-mer frequency, TF over GST control)"
same,binding signal,ELK4,"1.26 fold enrichment (6-mer frequency, TF over GST control)"
same,binding signal,ETV2,"1.33 fold enrichment (6-mer frequency, TF over GST control)"
same,binding signal,ELF3,"1.18 fold enrichment (6-mer frequency, TF over GST control)"
same,binding signal,CRX,"1.47 fold enrichment (6-mer frequency, TF over GST control)"
same,binding signal,ETV1,"1.24 fold enrichment (6-mer frequency, TF over GST control)"
